Assay [1] has as its target Fibroblast growth factor receptor 4 (Homo sapiens) (UniProt P22455). The note with it: at 1 µM.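 Note: reported figure is the averaged percent inhibition of FGFR4, from the GSK PKIS kinase screening panel.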
Assay [2] deals with Tyrosine-protein kinase Fgr (Homo sapiens) (UniProt P09769). The note with it: at 0.1 µM.
The target is the same in assay [3]. The note with it: at 1 µM.
Assay [4] concerns the target Vascular endothelial growth factor receptor 1 (Homo sapiens) (UniProt P17948). The note with it: at 0.1 µM.
The target is the same in assay [5]. The note with it: at 1 µM.
Assay [6] deals with Receptor-type tyrosine-protein kinase FLT3 (Homo sapiens) (UniProt P36888). Conditions: at 0.1 µM.
Assay [7] has the same target. The note with it: at 1 µM.
The test system of assay [8] is T1, Receptor-type tyrosine-protein kinase FLT3 (Homo sapiens), P36888 [D835Y].
T1 sequence (whole entry): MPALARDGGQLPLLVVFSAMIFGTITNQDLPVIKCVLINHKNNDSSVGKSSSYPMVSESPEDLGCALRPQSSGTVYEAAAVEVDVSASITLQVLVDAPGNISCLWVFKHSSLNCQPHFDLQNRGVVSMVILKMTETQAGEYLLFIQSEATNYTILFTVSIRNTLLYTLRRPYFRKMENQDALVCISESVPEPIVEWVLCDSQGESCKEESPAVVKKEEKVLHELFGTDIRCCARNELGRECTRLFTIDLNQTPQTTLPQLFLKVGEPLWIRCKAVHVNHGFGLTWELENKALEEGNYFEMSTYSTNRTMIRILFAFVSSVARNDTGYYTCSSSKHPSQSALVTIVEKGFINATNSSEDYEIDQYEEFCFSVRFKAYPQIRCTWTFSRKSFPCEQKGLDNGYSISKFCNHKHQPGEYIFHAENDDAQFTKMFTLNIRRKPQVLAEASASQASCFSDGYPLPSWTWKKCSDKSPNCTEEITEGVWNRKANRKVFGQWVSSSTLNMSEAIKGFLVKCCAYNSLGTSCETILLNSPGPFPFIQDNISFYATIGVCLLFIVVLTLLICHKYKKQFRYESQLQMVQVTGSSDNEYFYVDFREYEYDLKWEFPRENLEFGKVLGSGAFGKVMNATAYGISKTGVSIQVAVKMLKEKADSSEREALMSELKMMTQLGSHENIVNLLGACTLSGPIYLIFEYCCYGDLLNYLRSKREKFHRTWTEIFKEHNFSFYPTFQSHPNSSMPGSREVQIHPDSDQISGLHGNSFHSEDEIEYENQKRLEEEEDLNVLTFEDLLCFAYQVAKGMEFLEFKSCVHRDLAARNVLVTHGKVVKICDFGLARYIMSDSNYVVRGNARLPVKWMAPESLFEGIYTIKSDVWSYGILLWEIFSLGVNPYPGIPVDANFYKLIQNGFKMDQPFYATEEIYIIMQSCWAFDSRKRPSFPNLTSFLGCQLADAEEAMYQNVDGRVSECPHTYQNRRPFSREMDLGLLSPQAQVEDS
Conditions: at 0.1 µM.

Assay [9] deals with Non-receptor tyrosine-protein kinase TYK2 (Homo sapiens) (UniProt P29597). Conditions: at 1 µM.
Non-receptor tyrosine-protein kinase TYK2 (Homo sapiens), sequence (P29597 whole entry): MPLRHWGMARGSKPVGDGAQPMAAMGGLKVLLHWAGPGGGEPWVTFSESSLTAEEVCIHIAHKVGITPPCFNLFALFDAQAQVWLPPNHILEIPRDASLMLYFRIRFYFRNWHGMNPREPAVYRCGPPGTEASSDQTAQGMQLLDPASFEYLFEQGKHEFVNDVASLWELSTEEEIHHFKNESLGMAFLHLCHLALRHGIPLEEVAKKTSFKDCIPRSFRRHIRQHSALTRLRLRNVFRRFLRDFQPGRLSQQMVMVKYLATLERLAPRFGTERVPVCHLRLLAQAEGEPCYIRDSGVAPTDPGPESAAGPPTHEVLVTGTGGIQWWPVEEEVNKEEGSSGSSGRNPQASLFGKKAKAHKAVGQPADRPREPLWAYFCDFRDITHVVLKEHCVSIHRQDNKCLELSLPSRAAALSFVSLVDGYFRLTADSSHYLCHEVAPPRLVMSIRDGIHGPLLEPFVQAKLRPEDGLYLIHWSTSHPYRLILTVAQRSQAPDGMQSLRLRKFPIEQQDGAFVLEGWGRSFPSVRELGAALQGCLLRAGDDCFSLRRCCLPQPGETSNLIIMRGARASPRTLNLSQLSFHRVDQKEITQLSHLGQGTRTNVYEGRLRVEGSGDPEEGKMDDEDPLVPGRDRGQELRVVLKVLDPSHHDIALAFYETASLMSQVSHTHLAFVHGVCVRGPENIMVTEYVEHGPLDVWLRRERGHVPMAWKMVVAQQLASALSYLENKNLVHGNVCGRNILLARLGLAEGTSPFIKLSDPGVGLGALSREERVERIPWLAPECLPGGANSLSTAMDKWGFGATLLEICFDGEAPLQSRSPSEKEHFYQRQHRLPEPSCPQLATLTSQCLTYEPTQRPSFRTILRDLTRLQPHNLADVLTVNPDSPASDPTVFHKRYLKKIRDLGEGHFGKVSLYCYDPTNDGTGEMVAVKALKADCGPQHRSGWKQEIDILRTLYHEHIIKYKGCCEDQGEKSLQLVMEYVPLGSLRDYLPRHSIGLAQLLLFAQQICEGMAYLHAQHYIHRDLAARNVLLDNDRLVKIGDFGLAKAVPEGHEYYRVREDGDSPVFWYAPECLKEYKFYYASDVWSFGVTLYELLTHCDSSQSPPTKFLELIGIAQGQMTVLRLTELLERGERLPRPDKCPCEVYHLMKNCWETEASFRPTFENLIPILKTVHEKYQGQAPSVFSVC
Assay [10] has as its target T2, Tyrosine-protein kinase receptor TYRO3 (Homo sapiens) (UniProt Q06418).
T2 sequence (whole entry): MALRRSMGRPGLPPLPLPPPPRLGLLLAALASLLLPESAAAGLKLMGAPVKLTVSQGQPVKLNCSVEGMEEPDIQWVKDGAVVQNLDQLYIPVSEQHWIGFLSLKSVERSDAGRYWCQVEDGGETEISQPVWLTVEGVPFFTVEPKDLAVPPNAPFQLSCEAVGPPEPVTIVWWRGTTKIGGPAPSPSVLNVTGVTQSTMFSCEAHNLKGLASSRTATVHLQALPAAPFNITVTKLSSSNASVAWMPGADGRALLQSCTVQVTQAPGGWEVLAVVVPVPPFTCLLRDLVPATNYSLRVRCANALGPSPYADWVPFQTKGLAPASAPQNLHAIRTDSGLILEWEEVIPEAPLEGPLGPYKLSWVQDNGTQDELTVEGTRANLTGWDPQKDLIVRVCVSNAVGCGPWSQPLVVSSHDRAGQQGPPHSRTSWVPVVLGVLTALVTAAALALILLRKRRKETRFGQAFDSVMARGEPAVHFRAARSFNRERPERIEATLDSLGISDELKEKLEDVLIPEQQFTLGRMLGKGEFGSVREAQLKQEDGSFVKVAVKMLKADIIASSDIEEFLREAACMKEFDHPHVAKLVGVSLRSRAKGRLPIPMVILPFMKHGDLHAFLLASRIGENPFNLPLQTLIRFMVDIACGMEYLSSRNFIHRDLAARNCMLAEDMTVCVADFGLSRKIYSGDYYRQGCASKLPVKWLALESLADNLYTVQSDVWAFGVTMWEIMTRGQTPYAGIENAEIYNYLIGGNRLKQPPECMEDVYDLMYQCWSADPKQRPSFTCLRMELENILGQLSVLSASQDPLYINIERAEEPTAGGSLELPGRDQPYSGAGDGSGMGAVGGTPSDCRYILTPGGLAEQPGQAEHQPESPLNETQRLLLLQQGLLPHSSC
The note with it: at 0.1 µM.

The target in assay [11] is T2, Tyrosine-protein kinase receptor TYRO3 (Homo sapiens). The note with it: at 1 µM.
Assay [12] addresses Tyrosine-protein kinase Yes (Homo sapiens) (UniProt P07947). Conditions: at 0.1 µM.
The target is the same in assay [13]. The note with it: at 1 µM.
Assay [14] addresses T3, Tyrosine-protein kinase ZAP-70 (Homo sapiens) (UniProt P43403).
T3 sequence (whole entry): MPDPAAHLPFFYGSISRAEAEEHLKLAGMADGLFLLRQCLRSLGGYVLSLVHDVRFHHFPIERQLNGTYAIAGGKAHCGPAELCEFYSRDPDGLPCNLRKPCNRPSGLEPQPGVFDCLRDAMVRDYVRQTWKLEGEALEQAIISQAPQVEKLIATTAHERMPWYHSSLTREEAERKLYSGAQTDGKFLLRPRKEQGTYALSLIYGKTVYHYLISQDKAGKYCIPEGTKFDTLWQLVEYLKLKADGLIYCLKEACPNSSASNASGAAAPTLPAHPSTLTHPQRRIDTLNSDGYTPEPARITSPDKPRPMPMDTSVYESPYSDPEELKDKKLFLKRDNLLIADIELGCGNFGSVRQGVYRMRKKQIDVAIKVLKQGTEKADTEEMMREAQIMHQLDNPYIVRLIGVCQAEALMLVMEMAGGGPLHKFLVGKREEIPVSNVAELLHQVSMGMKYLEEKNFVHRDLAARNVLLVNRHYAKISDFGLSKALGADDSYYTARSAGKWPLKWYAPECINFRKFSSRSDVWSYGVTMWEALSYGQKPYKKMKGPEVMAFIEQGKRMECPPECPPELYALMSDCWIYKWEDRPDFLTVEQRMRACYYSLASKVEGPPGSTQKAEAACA
Conditions: at 0.1 µM.

Assay [15] has as its target Serine/threonine-protein kinase B-raf (Homo sapiens) (UniProt P15056). The note with it: at 0.1 µM.
Assay [16] shares this target. The note with it: at 1 µM.
For assay [17], the system named is Serine/threonine-protein kinase B-raf (Homo sapiens), P15056 [V600E]. The note with it: at 0.1 µM.
Serine/threonine-protein kinase B-raf (Homo sapiens), P15056 [V600E], sequence (P15056 whole entry V600E): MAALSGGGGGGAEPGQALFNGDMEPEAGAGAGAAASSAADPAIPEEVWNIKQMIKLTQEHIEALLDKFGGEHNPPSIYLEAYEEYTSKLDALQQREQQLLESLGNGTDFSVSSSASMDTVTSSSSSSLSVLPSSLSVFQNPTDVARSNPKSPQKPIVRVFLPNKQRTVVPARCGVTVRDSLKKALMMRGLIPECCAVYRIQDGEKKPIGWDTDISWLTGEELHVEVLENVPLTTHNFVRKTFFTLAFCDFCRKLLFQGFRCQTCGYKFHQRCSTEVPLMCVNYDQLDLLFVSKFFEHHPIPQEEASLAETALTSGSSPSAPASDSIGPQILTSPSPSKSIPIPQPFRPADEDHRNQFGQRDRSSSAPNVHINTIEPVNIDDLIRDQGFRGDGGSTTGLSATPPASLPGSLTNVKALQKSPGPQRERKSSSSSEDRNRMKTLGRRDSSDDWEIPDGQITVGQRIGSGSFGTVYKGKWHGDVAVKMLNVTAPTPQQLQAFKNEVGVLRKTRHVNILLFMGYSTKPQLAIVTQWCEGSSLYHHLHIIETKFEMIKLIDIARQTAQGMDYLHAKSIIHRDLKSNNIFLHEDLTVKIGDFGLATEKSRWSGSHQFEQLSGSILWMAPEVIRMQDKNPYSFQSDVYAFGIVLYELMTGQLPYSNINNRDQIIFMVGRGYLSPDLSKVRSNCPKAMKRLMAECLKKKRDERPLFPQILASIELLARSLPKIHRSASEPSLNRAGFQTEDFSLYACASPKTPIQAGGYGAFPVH
Assay [18] shares this test system. Conditions: at 1 µM.
The target of assay [19] is RAF proto-oncogene serine/threonine-protein kinase (Homo sapiens) (UniProt P04049). Conditions: at 0.1 µM.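 Note: values are mean CRAF kinase inhibition from profiling of the GSK Published Kinase Inhibitor Set.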
RAF proto-oncogene serine/threonine-protein kinase (Homo sapiens), sequence (P04049 whole entry): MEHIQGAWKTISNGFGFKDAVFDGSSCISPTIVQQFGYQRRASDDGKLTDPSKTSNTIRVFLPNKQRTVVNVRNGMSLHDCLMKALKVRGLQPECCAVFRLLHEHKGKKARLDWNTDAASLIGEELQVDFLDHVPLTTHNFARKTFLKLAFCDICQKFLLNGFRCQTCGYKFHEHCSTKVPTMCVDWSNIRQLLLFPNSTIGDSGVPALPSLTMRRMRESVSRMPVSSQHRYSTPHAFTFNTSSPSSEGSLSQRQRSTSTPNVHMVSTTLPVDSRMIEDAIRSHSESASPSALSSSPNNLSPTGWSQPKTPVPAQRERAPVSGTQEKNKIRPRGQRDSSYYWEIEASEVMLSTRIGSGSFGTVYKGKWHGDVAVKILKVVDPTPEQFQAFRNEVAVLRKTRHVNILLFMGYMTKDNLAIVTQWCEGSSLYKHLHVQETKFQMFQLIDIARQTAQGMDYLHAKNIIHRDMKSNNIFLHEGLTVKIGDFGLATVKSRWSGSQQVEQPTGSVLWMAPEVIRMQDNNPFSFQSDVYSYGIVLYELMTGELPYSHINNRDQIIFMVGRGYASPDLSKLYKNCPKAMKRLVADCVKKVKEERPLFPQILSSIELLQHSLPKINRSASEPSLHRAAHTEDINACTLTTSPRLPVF
For assay [20], the target named is T3, Tyrosine-protein kinase ZAP-70 (Homo sapiens). Conditions: at 1 µM.

Fibroblast growth factor receptor 4 (Homo sapiens), sequence (P22455 22-802 limits assumed): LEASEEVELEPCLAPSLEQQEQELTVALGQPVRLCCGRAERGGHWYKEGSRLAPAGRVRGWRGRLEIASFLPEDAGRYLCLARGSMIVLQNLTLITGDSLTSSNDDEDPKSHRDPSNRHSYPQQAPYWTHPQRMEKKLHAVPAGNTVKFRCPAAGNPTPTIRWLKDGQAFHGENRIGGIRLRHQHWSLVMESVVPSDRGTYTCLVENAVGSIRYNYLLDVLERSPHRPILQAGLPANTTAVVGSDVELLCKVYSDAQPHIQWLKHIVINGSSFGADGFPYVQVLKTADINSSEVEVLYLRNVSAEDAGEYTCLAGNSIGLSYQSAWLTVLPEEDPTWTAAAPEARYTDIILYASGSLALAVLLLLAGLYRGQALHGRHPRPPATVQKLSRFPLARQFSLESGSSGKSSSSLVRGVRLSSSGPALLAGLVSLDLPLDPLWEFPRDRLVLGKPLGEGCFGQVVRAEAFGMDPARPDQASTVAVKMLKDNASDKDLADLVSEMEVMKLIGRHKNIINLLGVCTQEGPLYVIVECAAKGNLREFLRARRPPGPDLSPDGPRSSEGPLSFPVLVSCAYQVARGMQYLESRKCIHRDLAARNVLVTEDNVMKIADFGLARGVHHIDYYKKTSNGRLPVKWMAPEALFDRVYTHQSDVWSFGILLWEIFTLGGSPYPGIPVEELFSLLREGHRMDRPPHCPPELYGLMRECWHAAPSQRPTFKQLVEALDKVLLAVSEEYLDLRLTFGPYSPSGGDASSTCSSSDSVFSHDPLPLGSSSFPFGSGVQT
Tyrosine-protein kinase Fgr (Homo sapiens), sequence (P09769 2-529 limits assumed): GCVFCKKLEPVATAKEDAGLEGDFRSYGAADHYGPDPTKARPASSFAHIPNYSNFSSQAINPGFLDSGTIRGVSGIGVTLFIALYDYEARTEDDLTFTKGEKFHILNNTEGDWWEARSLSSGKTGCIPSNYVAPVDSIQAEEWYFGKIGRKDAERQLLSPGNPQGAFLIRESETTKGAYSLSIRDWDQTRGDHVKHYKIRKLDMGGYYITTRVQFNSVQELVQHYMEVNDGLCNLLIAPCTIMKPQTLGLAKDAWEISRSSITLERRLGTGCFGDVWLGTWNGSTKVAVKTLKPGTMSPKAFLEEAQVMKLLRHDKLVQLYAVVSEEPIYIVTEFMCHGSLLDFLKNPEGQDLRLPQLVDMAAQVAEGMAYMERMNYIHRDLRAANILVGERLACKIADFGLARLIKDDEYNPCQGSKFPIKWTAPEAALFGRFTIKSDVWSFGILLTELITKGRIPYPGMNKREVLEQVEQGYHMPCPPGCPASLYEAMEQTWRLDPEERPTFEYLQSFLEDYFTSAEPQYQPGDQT
Tyrosine-protein kinase Yes (Homo sapiens), sequence (P07947 2-543 limits assumed): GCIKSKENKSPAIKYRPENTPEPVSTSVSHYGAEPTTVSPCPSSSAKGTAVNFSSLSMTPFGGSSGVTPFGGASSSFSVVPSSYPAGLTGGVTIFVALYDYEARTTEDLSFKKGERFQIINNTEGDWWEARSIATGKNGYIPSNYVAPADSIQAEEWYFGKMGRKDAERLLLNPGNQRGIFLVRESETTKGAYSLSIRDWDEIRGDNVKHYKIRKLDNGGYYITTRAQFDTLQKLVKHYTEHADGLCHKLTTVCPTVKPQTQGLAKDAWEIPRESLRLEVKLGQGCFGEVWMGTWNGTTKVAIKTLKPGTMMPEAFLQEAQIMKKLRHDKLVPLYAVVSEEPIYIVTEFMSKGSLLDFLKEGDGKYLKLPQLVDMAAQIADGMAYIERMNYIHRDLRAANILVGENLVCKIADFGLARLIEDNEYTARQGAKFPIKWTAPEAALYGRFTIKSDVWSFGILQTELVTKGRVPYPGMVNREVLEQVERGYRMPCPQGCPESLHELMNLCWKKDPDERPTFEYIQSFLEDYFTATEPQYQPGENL
Serine/threonine-protein kinase B-raf (Homo sapiens), sequence (P15056 whole entry): as the sequence (P15056 whole entry V600E) above, with E600V counted along it

By inhibition is commonly meant the drop in the measured response relative to a control, in per cent. As to `CN(C)CCOc1ccc(-c2nc(-c3ccncc3)c(-c3ccc4c(c3)CC/C4=N\O)[nH]2)cc1`, the inhibition in assay [1] came to 0.44%; in assay [2], 2.2%; in [3], 5.88%; in assay [4] it was 2.37%; in assay [5], 2.95%; in [6], 2.67%. For the same compound, the inhibition in assay [7] was 2.62%; in assay [8] it was 1.65%; in assay [9], -5.49%; in [10], 3.44%; in assay [11] it was 5.27%; in [12] it was 3.06%. Further, the inhibition in assay [13] is 16.4%; in [14], -1.98%; in assay [15], 63.5%; in assay [16] it was 88.8%; in [17] it was 72.2%; in assay [18], 90.1%. The inhibition in assay [19] came to 12.5%.

`N#Cc1c(NC(=O)CN2CCOCC2)sc2c1CCCC2`: the inhibition in assay [1] turned out to be 2.81%; in assay [2], 2.52%; in assay [3], 4.31%; in [4] it was 0.23%; in assay [5] it was 4.24%; in assay [6] it was 1.8%. Moreover, the inhibition was 4.78% in assay [7]; 0.3% in assay [8]; -0.83% in [9]; 2.15% in [10]; 3.91% in assay [11]; 3.9% in assay [12]. The inhibition in assay [13] was 3.95%; in [14] it was 1.13%; in assay [20], -1.02%; in assay [15], 5.62%; in assay [16], 6.96%; in assay [17] it was 5.95%. Further, the inhibition was 4.84% in [18] and 4.41% in assay [19].

Take `COc1cccc(-c2c[nH]c3c(N/N=C/c4ccncc4)ncnc23)c1`: the inhibition in [1] amounted to 2.46%; in assay [2], 14.2%; in [3] it was 54.2%; in assay [4], 2.08%; in assay [5] it was 18.4%; in assay [6], 6.9%. In addition, the inhibition in assay [7] is 39%; in [8], 16.4%; in assay [9] it was 10.5%; in assay [10], 7.3%; in [11], 38%; in assay [12], 19.6%. Further, the inhibition in assay [13] worked out at 65.2%; in assay [14], 1.26%; in assay [20] it was 1.55%; in [15] it was 3.1%; in assay [16], 11%; in [17], 3.98%. Moreover, the inhibition in assay [18] was determined as 11.2%; in assay [19], 2.82%.

`Fc1cccc(COc2ccc(Nc3ncnc4sc(-c5ccco5)cc34)cc2Cl)c1`: the inhibition in assay [1] is -0.7%; in assay [2], 3.8%; in [3], 8.35%; in [4], 2.39%; in assay [5], 2.46%; in assay [7], 4.08%. In addition, the inhibition in assay [8] is -8.41%; in assay [9] it was -1.9%; in assay [10] it was 5.86%; in assay [11], 1.85%; in assay [12], 1.73%; in [13] it was 4.21%. The inhibition in assay [14] came to 0.85%; in [20], 2.41%; in [15] it was 6.56%; in assay [16], 5.32%; in assay [17] it was 4.59%; in assay [18], 3.4%. The inhibition in [19] was -0.33%.

With `COc1cc2c(cc1Nc1nc(Nc3ccsc3C(N)=O)c3cc[nH]c3n1)N(C(=O)CN(C)C)CCC2(C)C`, the inhibition in assay [1] is 4.78%; in assay [2], 1.11%; in assay [3] it was 6.75%; in assay [4], 1.44%; in [5], 1.83%; in assay [6], 4.2%. In addition, the inhibition is 13% in assay [7]; 0.35% in assay [8]; -1.34% in [9]; 3.88% in assay [10]; 18.6% in assay [11]; 2.57% in assay [12]. The inhibition was 0.61% in assay [13]; 2.36% in assay [14]; 14.9% in assay [20]; 6.5% in assay [15]; 14.9% in assay [16]; 7.15% in assay [17]. The inhibition came out at 14% in assay [18] and 1.55% in [19].

For `COc1cc(N2CCN(C(C)C)CC2)ccc1Nc1nc(Nc2ccc(F)cc2C(N)=O)c2cc[nH]c2n1`, the inhibition was 7.42% in [1]; 0.9% in assay [2]; 5.03% in assay [3]; -0.84% in assay [4]; 0.61% in [5]; 2.47% in assay [6]. Further, the inhibition is 8.56% in assay [7]; 2.42% in assay [8]; -2.61% in assay [9]; 0.64% in [10]; 2.95% in [11]; 0.75% in assay [12]. In addition, the inhibition in assay [13] is 7.33%; in assay [14] it was 6.3%; in [20] it was 23.5%; in assay [15], 2.3%; in assay [16], 16.1%; in assay [17] it was 1.62%. Moreover, the inhibition is 13.7% in assay [18] and 0.33% in assay [19].

Consider `CC(C)COC(=O)c1ccc2c(c1)/C(=C/Nc1ccc(S(N)(=O)=O)cc1)C(=O)N2`, for which the inhibition worked out at 2.26% in assay [1]; 4.59% in [2]; 32% in [3]; 4.68% in assay [4]; 39.4% in [5]; 56% in assay [7]. Besides, the inhibition in assay [8] is 58.7%; in assay [9], 4.42%; in [10] it was 0.69%; in assay [11] it was 17%; in assay [12] it was 0.49%; in assay [13], 22.1%. Moreover, the inhibition was -2.35% in assay [14]; 1.21% in assay [20]; 2.66% in assay [15]; 32.8% in [16]; 1.68% in assay [17]; 34% in assay [18]. Besides, in [19], the inhibition is -3.89%.
